Data published in PubChem BioAssay (EPA / NIEHS).
Calls of active or inactive are those of the source. The calls were made as follows: active = hit-call score of the fitted dose curve at least 0.9, where 1 is the maximum; inactive = score below 0.9.

Assay: ATG_Sox_CIS: Attagene CIS-FACTORIAL HepG2 Assay for human SRY-box transcription factor (SOX) (AID 2282960)
Settings: HepG2 Attagene cis-factorial SOX reporter, mRNA; actives raise or lower the signal
Summary of the method: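 After 24 h of chemical treatment, transfected HepG2 reporter cells are lysed for total RNA. Transcript levels come from RT-PCR with labelled primer extension and capillary electrophoresis, analysed bidirectionally versus DMSO.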

SMILES | outcome
NC(N)=NC(N)=NCCc1ccccc1 | inactive
CN1CCc2cccc3c2[C@H]1Cc1ccc(O)c(O)c1-3 | inactive
CCC(=O)OC/C=C(\C)CCC=C(C)C | inactive
C/C=C(\C)C(=O)OC/C=C(\C)CCC=C(C)C | inactive
S=c1[nH][nH]c(=S)s1 | inactive
O=C1OC2(c3ccc(O)cc3Oc3cc(O)ccc32)c2ccccc21 | inactive
CC(C)Cc1ccc(C(C)C(=O)O)cc1 (configuration not stated) | inactive
NC(=O)c1cnccn1 | inactive
CCCCOC(=O)C(C)OC(=O)CCC (configuration not stated) | inactive
O=C(O)c1ccc(C(=O)O)c(C(=O)O)c1 | inactive
CC(CCO)CC(C)(C)C (configuration not stated) | inactive
CCO[Si](CCC#N)(OCC)OCC | inactive
C=C(C)C(=O)OCCC(C)OC(=O)C(=C)C (configuration not stated) | inactive
O=c1cc(-c2ccc(O)cc2)oc2cc(O)cc(O)c12 | inactive
CC1=CC(O)CC(C)(C)C1 (configuration not stated) | inactive
CCC(=O)OCC=Cc1ccccc1 | inactive
CCCCC1CCCCC(=O)O1 (configuration not stated) | inactive
CCCCCCCCCO | inactive
CC(C)(O)CCc1ccccc1 | inactive
CN(C)CCC=C1c2ccccc2CCc2ccccc21 | inactive
CCOC(=O)COC(=O)c1ccccc1C(=O)OCC | inactive
CC(C)(CO)CO | inactive
CCCCOCCOCCO | inactive
Brc1cc(Br)cc(Br)c1 | inactive
CC(C)Cc1ccccc1 | inactive
Nc1ccc(O)c(N)c1 | inactive
CCCC1CCC(=O)CC1 | inactive
